Wnt act – Wnt/beta-catenin pathway activation; 300,000 compounds, 1.2% hits; activation, % at 9.35 µM; Wnt/beta-catenin reporter cell assay, activator, plate reader; AID 743398; in the data active = activation above about 30%, passing the limit was not always enough; inconclusive = no clear call, values can overlap the other calls;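 also: 0% = neutral control wells and 100% = positive control wells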
FXN GAA850 act – activators of GAA850 frataxin (FXN) promoter; HEK293 lucGAA850 FXN promoter luciferase reporter, 24 h; percent of 10 µM SAHA response; activation, % at 6 µM; 360,000 compounds, 0.56% hits;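 active = activation above the average of all compounds screened plus 3 SD, cutoff fixed separately per campaign, cut at about 7.5% in these data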;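 also: 0% = DMSO wells and 100% = 10 µM SAHA wells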
AHR act – activates the human aryl hydrocarbon receptor; P35869; AHR-responsive luciferase reporter cells, luminescence; activation, % at 5 µM; 320,000 compounds, 2.5% hits; AID 2796; in the data active = activation above about 47%;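 also: 0% = vehicle wells and 100% = reference agonist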
Target sequence (P35869 whole entry, looked up): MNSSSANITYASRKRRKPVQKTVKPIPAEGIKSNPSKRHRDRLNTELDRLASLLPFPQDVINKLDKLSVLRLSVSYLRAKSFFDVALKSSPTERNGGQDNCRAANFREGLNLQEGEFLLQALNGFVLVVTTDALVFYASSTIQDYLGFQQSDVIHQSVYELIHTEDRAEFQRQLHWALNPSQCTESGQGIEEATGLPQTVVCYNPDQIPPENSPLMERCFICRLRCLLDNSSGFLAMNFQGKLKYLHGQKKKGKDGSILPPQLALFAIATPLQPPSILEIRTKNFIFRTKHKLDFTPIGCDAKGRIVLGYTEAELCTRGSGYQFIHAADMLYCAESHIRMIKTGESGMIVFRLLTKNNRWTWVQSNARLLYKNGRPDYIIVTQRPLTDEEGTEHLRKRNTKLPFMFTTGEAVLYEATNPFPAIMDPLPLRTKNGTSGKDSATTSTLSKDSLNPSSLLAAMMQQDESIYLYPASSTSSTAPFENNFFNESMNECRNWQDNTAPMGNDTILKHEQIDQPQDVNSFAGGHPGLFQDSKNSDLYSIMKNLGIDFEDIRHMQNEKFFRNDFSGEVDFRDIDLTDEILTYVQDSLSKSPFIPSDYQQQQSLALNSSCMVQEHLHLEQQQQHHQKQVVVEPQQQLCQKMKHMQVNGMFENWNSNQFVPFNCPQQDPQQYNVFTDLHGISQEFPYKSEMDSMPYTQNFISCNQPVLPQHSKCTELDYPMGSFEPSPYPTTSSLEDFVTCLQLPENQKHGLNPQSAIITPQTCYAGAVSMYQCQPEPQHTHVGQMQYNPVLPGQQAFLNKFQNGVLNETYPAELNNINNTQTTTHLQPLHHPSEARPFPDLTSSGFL
esBAF inh – SWI/SNF esBAF complex inhibition. reporter increase, % at 12.5 µM. 350,000 compounds, 2% hits. mouse ES cells, Bmi1-luciferase knock-in reporter, 24 h; 100% = twice the neutral-well signal; in the data active = activation above about 40%; inconclusive = no clear call, values can overlap the other calls;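 also: 0% = median of the plate's neutral control wells and 100% = double that signal; a rise in the Bmi1 reporter signal indicates esBAF inhibition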
MITF TRPM1 HTS – increases MITF-driven TRPM1 promoter luciferase signal; 300,000 compounds, 0.75% hits; AID 588334; activation, % at 12.5 µM; SK-MEL-5 TRPM1-promoter luciferase, 24 h; % of positive control, neutral wells = 0;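 active = mean activation of at least 80% with every replicate also reaching 80%; inconclusive = mean reaches 80% but some replicate falls short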;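 also: 0% = neutral control wells and 100% = parthenolide positive control wells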
The depositor's hits bear a star; u = inconclusive; x = no result given. An excerpt weighted towards active compounds, which were near 4.2% of everything screened.

SMILES | Wnt act | FXN GAA850 act | AHR act | esBAF inh | MITF TRPM1 HTS
O=C(Nc1ccc2c(c1)[C@@H]1C[C@@H](CC(=O)N3CCc4ccccc4C3)O[C@@H](CO)[C@@H]1O2)NC1CCCC1 | x | x | x | 3.2 | x
CCCNC(=O)C[C@@H]1C[C@@H]2c3cc(NS(=O)(=O)c4cccc(OC)c4)ccc3O[C@@H]2[C@@H](CO)O1 | x | x | x | -6.2 | x
CC1CCCCN1C(=O)COC(=O)c1cc(Cl)c2c(c1)OCO2 (configuration not stated) | 17.1 | 4.8 | x | 55.2* | u
CC(/C=C/c1ccccc1)=N\Nc1ccccc1[N+](=O)[O-] | 4.5 | 0.4 | 6.1 | 44.1* | 42.0
O=C(C[C@H]1C[C@@H]2c3cc(NC(=O)c4cccnc4)ccc3O[C@@H]2[C@@H](CO)O1)NCc1ccc(Oc2ccccc2)cc1 | x | x | x | 7.6 | x
C[C@H](CO)N1C[C@H](C)[C@H](CN(C)C(=O)c2ccccc2F)Oc2ncc(-c3cccnc3)cc2C1=O | x | x | x | -3.7 | x
CCC(=O)N(Cc1ccco1)c1nc(-c2ccc(OC)cc2)cs1 | x | 2.6 | 3.8 | 8.5 | 8.6
Cn1c(=O)cc(Nc2ccccc2)[nH]c1=O | -0.7 | 1.2 | 2.3 | -5.8 | x
O=C(O)CC/C(=N\Nc1ccc(Cl)cc1)c1cccs1 | 1.7 | 0.8 | 61.2* | 7.5 | -0.2
CC(=O)c1ccc(NC(=O)CN(c2c(C)cccc2C)S(C)(=O)=O)cc1 | 4.1 | 4.7 | x | 56.2* | 31.9
Cc1cc(/C=C2/NC(=O)N(Cc3ccccc3F)C2=O)c(C)n1C(C)C | -0.6 | 1.5 | 113.9* | x | 10.9
Nc1nn(-c2ccccc2)c(N)c1N=Nc1ccccc1F | 7.8 | 1.0 | 63.6* | x | -7.0
CCOCCCNC(=O)/C(C#N)=C/c1ccc(-c2ccc(S(=O)(=O)N3CCOCC3)cc2)o1 | x | 1.0 | -0.6 | -0.9 | 8.8
Cc1cc(C)n(-c2nc3ccccc3c(=O)n2OCc2ccc(Cl)cc2)n1 | -1.5 | -1.6 | 49.4* | 11.3 | -19.9
Cc1ccc(S(=O)(=O)N(C)C[C@H]2Oc3c(NC(=O)c4cnccn4)cccc3C(=O)N([C@@H](C)CO)C[C@@H]2C)cc1 | x | x | x | 3.2 | x
O=c1[nH]ncc(N/N=C\c2cccnc2)c1Cl | 1.0 | -0.2 | 11.9 | x | -4.6
C[C@@H]1CCCCO[C@@H](CN(C)C(=O)Nc2ccc3c(c2)OCO3)[C@H](C)CN([C@H](C)CO)C(=O)c2cc(NC(=O)Nc3ccc4c(c3)OCO4)ccc2O1 | x | x | x | 80.5* | x
O=c1c2ccccc2nc(SCCN2CCOCC2)n1CCc1ccccc1 | -1.6 | 0.8 | 52.0* | x | 5.9
Cc1ccccc1S(=O)(=O)N[C@H]1CC[C@H](CCn2cc(-c3ccc(F)cc3)nn2)O[C@@H]1CO | x | x | x | -2.5 | x
COc1cccc(C(=O)Nc2cccc(C(=O)NC3=NN(c4c(Cl)cc(Cl)cc4Cl)C(=O)C3)c2)c1 | 32.3* | -0.2 | 7.3 | 6.2 | x
CC(=O)Nc1nc2c(s1)CCc1ccccc1-2 | -0.1 | 1.5 | 43.5 | 9.0 | -13.2
Cc1sc2ncnc(NCc3cccs3)c2c1C | 4.5 | 2.0 | -0.6 | -16.6 | x
Cc1ccc(NC(=S)c2ccccc2)cc1 | u | 2.4 | 18.5 | 67.8* | 81.5*
C[C@H]1CCCCO[C@H](CN(C)Cc2ccc(C(=O)O)cc2)[C@@H](C)CN([C@@H](C)CO)C(=O)c2cc(NC(=O)Nc3ccccc3)ccc2O1 | x | x | x | -3.4 | x
Cc1cc(NC(=O)c2ccccc2)ccc1NC(=O)c1ccccc1Cl | 0.0 | 0.9 | 22.1 | 7.4 | 14.2
SMILES | Wnt act | FXN GAA850 act | AHR act | esBAF inh | MITF TRPM1 HTS
Cc1ccc(NC2CCCN(C(=O)C3CCCCC3)C2)cc1C (configuration not stated) | -0.2 | -0.6 | 60.4* | x | -6.6
COc1cccc(Nc2ncnc3c2cnn3-c2cccc(C)c2)c1 | x | 2.7 | -6.5 | 56.1* | x
Nc1c(N=Nc2ccccc2F)c(=O)[nH]n1-c1ccccc1 | 10.8 | 0.5 | 18.1 | 69.4* | 54.2
CCOC(=O)C1CCCN(C(=O)COC(=O)c2cccs2)C1 (configuration not stated) | -4.9 | 3.5 | -0.4 | 3.0 | 22.6
COc1ccccc1-c1cnc2c(c1)C(=O)N([C@H](C)CO)C[C@H](C)[C@H](CN(C)CC1CCOCC1)O2 | x | x | x | -2.1 | x
COc1ccc(/C(N)=N/OC(=O)c2cccc([N+](=O)[O-])c2C)cc1 | -1.7 | 0.4 | 54.5* | x | 24.9
Cc1ccccc1C1=NC(c2ccc(F)cc2F)ON1 (configuration not stated) | x | 3.3 | 10.6 | 47.7* | 60.8
Cc1nc2ccccc2c(=O)n1CCc1ccccc1 | 3.7 | 2.0 | 50.6* | 13.7 | 0.5
CCOc1ccc(NC(=O)c2ccccc2-c2ccccc2C(=O)O)cc1 | 12.7 | -1.1 | 1.7 | 26.8 | 84.5*
COc1cc(/C=C/C(=O)c2ccc(Cl)s2)cc(OC)c1O | x | -3.9 | 1.0 | 9.8 | -24.0
Cc1nn(C)cc1/C=C/C(=O)c1cccs1 | 89.7* | 3.1 | -1.2 | 65.3* | x
CCOc1ccc(-c2nnc(-c3cccs3)o2)cc1 | 31.3* | -2.9 | -4.2 | -43.2 | 19.1
Brc1ccc(-c2noc(C3CCCCC3)n2)cc1 | 55.5* | 4.2 | 2.7 | x | 57.8
Cc1ccc(NC(=O)c2cc3c(s2)CCCC3)cc1 | 60.6* | 7.3 | 29.9 | u | 147.7*
C[C@@H]1CN([C@H](C)CO)S(=O)(=O)c2ccc(-c3ccncc3)cc2O[C@H]1CN(C)C(=O)CC1CC1 | x | x | x | 4.9 | x
OC[C@@H]1CN(Cc2ccccc2)C[C@H](n2cnc3c(NCc4ccc(F)cc4)ncnc32)O1 | x | 0.4 | x | 46.0* | x
Nc1ccc2oc(-c3ccc4nc[nH]c4c3)nc2c1 | 16.9 | -2.4 | 7.1 | -34.9 | x
CCN1[C@@H]2c3ccc(-c4ccncc4)c(=O)n3C[C@H]1[C@H](CO)[C@H]2C(=O)NCc1ccccc1 | x | x | x | -1.0 | x
CC(=O)Nc1nc2c(C)cc(NC(=O)C3CCCCC3)cc2s1 | -0.7 | 3.2 | 3.4 | 59.8* | x
CC(=C/C(=O)O)/C=C/c1ccc([N+](=O)[O-])cc1 | -0.1 | 0.2 | 2.2 | x | -8.8
COc1ccc(-c2nn(-c3ccccc3)cc2C#N)cc1 | x | 7.4 | -1.0 | 45.5* | 104.6*
CCc1cccc(NC(=O)C2CCN(c3ncnc4sc(C)c(C)c34)CC2)c1 | -1.3 | 0.3 | -0.9 | 6.0 | x
C/C=C/Cn1c(SC)nc2c1c(=O)[nH]c(=O)n2C | -0.8 | 3.2 | 8.9 | -8.1 | 0.0
CN1C(=O)c2cc(NC(=O)Nc3ccccc3Cl)ccc2OC[C@@H]2O[C@@H](CC(=O)O)CC[C@H]21 | x | x | x | 5.5 | x
COc1cccc(NC(=O)c2cccc(NC(=O)c3ccco3)c2)c1 | -0.5 | 0.1 | x | 2.5 | x
SMILES | Wnt act | FXN GAA850 act | AHR act | esBAF inh | MITF TRPM1 HTS
O=C(Nc1ccc(NC(=O)C2CCCCC2)nc1)c1ccccn1 | u | 6.0 | 7.3 | 47.2* | 93.8*
COc1ccccc1Nc1cc(C(=O)N2CCc3ccccc3C2)c2ccccc2n1 | x | x | 63.6* | x | x
CCOc1ccc(NC(=O)c2ccccc2OCC(=O)c2ccccc2)cc1 | x | 0.7 | 5.8 | 43.8* | x
C[C@H]1CN([C@@H](C)CO)C(=O)c2cc(NS(=O)(=O)c3cccs3)ccc2O[C@H]1CN(C)Cc1ccc(C(=O)O)cc1 | x | x | x | -1.4 | x
N/C(=N\OC(=O)c1cccs1)c1ccc(Cl)cc1 | 56.5* | 1.6 | 24.6 | 13.7 | x
O=c1c2ccccc2nc2c3ccccc3cnn12 | 10.3 | 5.4 | 16.1 | 74.4* | 47.6
